Experimental data published in PubChem BioAssay (NCATS).
Calls of active or inactive are those of the source. Calls come from the whole dose curve; as a rule, active = well fitted activation curve with a large enough effect; inconclusive = small, poorly fitted or top-dose-only effect; inactive = flat fitted curve, though single readings scatter. Square brackets hold non-standard residues; d marks the D form. Peptide text beside a SMILES is read from it. Orn = NCCC[CH](N)C(=O)O

assay: Confirmation and Secondary Assay for Modulators of Hemoglobin Beta Chain Splicing at IVS2 705 locus (AID 930); details: HeLa EGFP-705 splicing reporter, GFP fluorescence, 48 h; series mostly up to 46.1 µM
From the text: NIH Chemical Genomics Center [NCGC] NIH Molecular Libraries Screening Centers Network [MLSCN] MLSCN Grant: 1 X01 MH080684-01 PI Name: Dr. Ryszard Kole NCGC Assay Overview: Modulation of Alternative Splicing as Therapy Abnormal splicing is associated with a number of diseases, including cancer and genetic diseases such as cystic fibrosis, muscular dystrophy and beta-thalassemia. Alteration of disease associated splicing patterns provides a promising target for treatment. […] Mutations in the second intron of the b-globin gene at positions 654 or 705 are clinically relevant and cause mis-splicing which results in an out of frame gene product. […] EGFP-705 HeLa Cells as screen system. HeLa cell lines were stably transfected with a construct in which the EGFP (enhanced green fluorescent protein) cDNA was interrupted by the second intron of the beta-globin gene (IVS2-705). The ISV2 intron contains mutations which cause mis-splicing of EGFP and premature termination of EGFP which results in a nonfluorescent protein product. […] Expression of the transgene was driven by the CMV promoter. We concluded that a low molecular weight compound, which restored correct splicing of intron 2 would also generate functional EGFP protein, resulting in a fluorescent signal. Thus, the HeLa cells that express the EGFP-705 construct can be used for validation of splice site specificity of compounds identified in primary screening of the ISV2 654 construct.
NCGC Assay Protocol Summary: Confirmatory Screening. Freshly thawed HeLa EGFP-705 cells were seeded in 5 ul of optimem media (Invitrogen) containing 2 % fetal calf serum (Hyclone) and 1x penicillin/streptomycin (Invitrogen) at a concentration of 500 cells per well in 1536-well plates. Cells were incubated overnight at 37C in 5% CO2. The next day, cells were treated with DMSO, 500 nM antisense ISV2 654 PNA control oligo, or library compound and allowed to grow at 37C in 5% CO2 for 2 days. The PNA oligo blocked the mutation site in the intron and allowed proper (wild type) splicing to occur, resulting in full length EGFP expression and also allowed for optimization of the assay parameters. Plates were read in the Acumen Explorer (TTP Labtech) using 488 nm laser excitation and 500-520 nm emission PMT filter in a 1 x 8 uM capture mode. Fluorescnet objects ranging in size from 5 to 250 uM were measured and the total peak GFP intensity for each well was used for data analysis. Keywords: Thalassemia, beta-thalassemia, beta-globin, EGFP, ISV2 654, ISV2 705, SSO, PNA, antisense, splicing, MLSMR, MLSCN, NIH Roadmap, qHTS, NCGC

outcome, inactive:
CC(C)=CCc1c(O)cc2occ(-c3ccc4c(c3)OCO4)c(=O)c2c1O
Nc1nc(=O)n(C2OC(CO)C(O)C2O)cc1Cl (stereo not given)
COc1cc(OC)c2c(=O)c(-c3ccccc3)c(C)oc2c1OC
CC1CC2C3CCC4=CC(=O)C=C[C@@]4(C)[C@]3(F)C(O)C[C@]2(C)[C@]1(O)C(=O)COP(=O)(O)O (stereo not given in full)
C=C1c2cccc(O)c2C(O)=C2C(=O)[C@]3(O)C(O)=C(C(N)=O)C(=O)C(N(C)C)C3C(O)C12 (stereo not given in full)
COC(=O)CC1[C@@]2(C)C[C@]34OC5(C)OC6(C7CC(=O)OC(c8ccoc8)[C@]7(C)CCC6(O5)[C@]13C)C(OC(C)=O)[C@]4(OC(C)=O)C2OC(C)=O (stereo not given in full)
COc1cc(OC)c2c(OC)c(-c3ccc4c(c3)OCO4)c(=O)oc2c1
C[N+]1(C)C2CC(OC(=O)C(CO)c3ccccc3)CC1C1OC12 (stereo not given)
CC(=O)OCC(=O)[C@@]1(O)CCC2C3CCC4=CC(=O)CC[C@]4(C)C3C(=O)C[C@]21C (stereo not given in full)
CC(C)CC1NC(=O)C(CCCN)NC(=O)C(C(C)C)NC(=O)C2CCCN2C(=O)C(Cc2ccccc2)NC(=O)C(CC(C)C)NC(=O)C(CCCN)NC(=O)C(C(C)C)NC(=O)C2CCCN2C(=O)C(Cc2ccccc2)NC1=O (stereo not given) (cyclo(FPV[Orn]LFPV[Orn]L); configuration not given here)
CC(=O)[C@]1(O)CCC2C3CC(C)C4=CC(=O)C=CC4(C)[C@@]3(F)C(O)C[C@]21C (stereo not given in full)
CNC1C(O)C2OC3OC(C)CC(=O)[C@@]3(O)O[C@H]2[C@H](NC)C1O (stereo not given in full)
CC(C)(C)NCC(O)COc1cccc2c1CC(O)C(O)C2 (stereo not given)
COc1cc(O)c(C(=O)/C=C/c2ccc(O)c(OC)c2)c(OC)c1
CC1CC2C(C(O)C[C@]3(C)C2CC[C@]3(O)C(=O)CO)[C@]2(C)C=CC(=O)C=C12 (stereo not given in full)
CC(C)CC1C(=O)N2CCCC2C2(O)O[C@@](NC(=O)C3C=C4c5cccc6[nH]c(Br)c(c56)CC4N(C)C3)(C(C)C)C(=O)N12 (stereo not given in full)
CC(=O)N1CCN(c2ccc(OCC3CO[C@@](Cn4ccnc4)(c4ccc(Cl)cc4Cl)O3)cc2)CC1 (stereo not given in full)
NC(=O)c1cc[n+](CC2=C(C(=O)O)N3C(=O)C(NC(=O)C(c4ccccc4)S(=O)(=O)[O-])C3SC2)cc1 (stereo not given)
Cc1nnc(SCC2=C(C(=O)O)N3C(=O)C(NC(=O)Cn4cnnn4)[C@@H]3SC2)s1 (stereo not given in full)
CC1CC[C@@]23CCC4(C)[C@@]5(C)CCC6C(C)(C)C(=O)CC[C@@]6(C)C5C=C[C@@]4(OC2=O)C3C1C (stereo not given in full)
COc1c(-c2coc3cc4c(cc3c2=O)CC(OC(C)=O)C(C)(C)O4)ccc2c1C=CC(C)(C)O2 (stereo not given)
COc1ccc(-c2cc(=O)c3ccccc3o2)cc1OC
CC1CC2C3CC(F)C4=CC(=O)C=C[C@@]4(C)[C@@]3(F)C(O)C[C@]2(C)[C@]1(O)C(=O)COC(=O)C(C)(C)C (stereo not given in full)
CNC(=O)Oc1ccc2c(c1)[C@@]1(C)CCN(C)C1N2C (stereo not given in full)
NC(N)=N/N=C\c1c(Cl)cccc1Cl
CC(=O)OC1CC(OC(C)=O)[C@]2(C)C(CC(OC(C)=O)[C@@]3(C)C4=CC(=O)OC(c5ccoc5)[C@]4(C)CCC32)C1(C)C (stereo not given in full)
CC1C(NC(=O)/C(=N/OC(C)(C)C(=O)O)c2csc(N)n2)C(=O)N1S(=O)(=O)O (stereo not given)
O=c1c2cc(O)c(O)cc2oc2cc(O)c(C3OC(CO)C(O)C(O)C3O)c(O)c12 (stereo not given)
O=C1C=CC(=C(c2ccc(O)cc2)c2ccc(O)cc2)C=C1
Cc1cc(=O)oc2cc(O)c(O)cc12
CC(=O)OC1CC2C(C)(C)C(=O)CC[C@]2(C)C2CC[C@]3(C)C(=CC(=O)OC3c3ccoc3)[C@]12C (stereo not given in full)
COC(=O)C1OC(=O)C2OC23[C@]2(C)C(OC(C)=O)CC4C(C)(C)C(=O)CC[C@]4(C)C2CC[C@@]13C (stereo not given in full)
C[C@@]12CCC(OC(=O)c3ccccc3)CC1CCc1ccccc12 (stereo not given in full)
COc1cc2c(cc1OC)-c1c(oc3cc(O)cc(O)c3c1=O)CO2
OCC(O)C(O)C(O)C(O)C(O)CO (stereo not given)
OC1C=C2CCN3Cc4cc5c(cc4C(C1O)C23)OCO5 (stereo not given)
CO[C@@]1(NC(=O)Cc2cccs2)C(=O)N2C(C(=O)O)=C(COC(N)=O)CSC21 (stereo not given in full)
C=CC(C1=CC(=O)C(OC)=C(OC)C1=O)c1ccccc1 (stereo not given)
COC1=CC(=O)C=C(OC)C1=O
CC(=O)c1ccc[nH]1
